The record followed here is PubChem BioAssay AID1851 (National Center for Advancing Translational Sciences (NCATS), 2009).

The campaign covered roughly 16,000 compounds. About 5,100 (32%) were called active. Inconclusive results (about 25%) are left out. Some of the results follow. A number with no mark means an inactive call. Calls follow the shape of the dose curve; as a rule, active = well fitted curve in the direction sought with a large enough effect; inconclusive = small, poorly fitted or top-dose-only effect, or effect the other way; inactive = no such curve, though single readings can be large or run the other way.

Broadly, the AC50 is the midpoint of the concentration-response curve, whichever way the signal moves.
% is scaled to controls: 0 for no effect and ±100 for the full control effect.

Chain of Cytochrome P450 3A4 (Homo sapiens) (P08684 whole entry, looked up): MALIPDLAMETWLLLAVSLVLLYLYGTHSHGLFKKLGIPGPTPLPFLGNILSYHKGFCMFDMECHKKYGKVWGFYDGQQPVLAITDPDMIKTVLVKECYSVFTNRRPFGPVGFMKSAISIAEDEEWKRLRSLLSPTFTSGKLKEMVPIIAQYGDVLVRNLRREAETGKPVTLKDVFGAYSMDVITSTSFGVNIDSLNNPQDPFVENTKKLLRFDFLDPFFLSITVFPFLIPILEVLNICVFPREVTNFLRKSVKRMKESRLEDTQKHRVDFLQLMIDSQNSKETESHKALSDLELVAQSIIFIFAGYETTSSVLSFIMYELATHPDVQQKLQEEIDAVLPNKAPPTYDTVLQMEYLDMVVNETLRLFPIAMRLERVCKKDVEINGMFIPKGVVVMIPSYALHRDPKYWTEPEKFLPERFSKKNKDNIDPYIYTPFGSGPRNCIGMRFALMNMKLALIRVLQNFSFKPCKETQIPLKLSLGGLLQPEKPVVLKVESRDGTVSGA

This experiment addresses Cytochrome P450 3A4 (Homo sapiens) (UniProt P08684). Description: Cytochrome panel assay with activity outcomes. The following applies: recombinant CYP, pro-luciferin dealkylation, luminescence, p450-cyp3a4; series mostly up to 57.1 µM; activity, negative = inhibition: at the top concentration.
With `OCCNc1nc(SCc2ccccc2)nc2sc3c(c12)CCC3`, the activity, negative = inhibition is -25% [at 11.4 µM].

As to `O=C(CCc1ccccc1)NNC(=O)c1ccco1`, the “activity, negative = inhibition” value is -9.25%.

`O=C1c2ccccc2C(=O)c2c1ccc(C(=O)O)c2-c1ccc2ccccc2c1`: the activity, negative = inhibition is -2.24% [at 11.4 µM].

With `Cn1c(CCN2CCCCC2)nc2cc([N+](=O)[O-])ccc21`, the AC50 result was “inactive”.

As for `COc1ccccc1-c1nc(NCc2cccs2)c2ccccc2n1`, the AC50 is 12.6 µM (active).

Regarding `CCc1c(C(C)O)oc2ccc3c(C)cc(=O)oc3c12` (stereo not drawn), the activity, negative = inhibition is 7.59% [at 2.29 µM].

Turning to `c1ccc(-c2nnc(SCc3nc4ccccc4[nH]3)n2Cc2ccco2)cc1`, the AC50 was 2 µM (active).

Consider `COc1ccc(CCN(C)CCC(=O)Nc2c(C)cc(C)cc2C)cc1OC`, for which the AC50 is 7.94 µM (active).

Take `O=C(NNc1nc2ccccc2s1)c1ccccc1F`: the “activity, negative = inhibition” value is -13.7%.

As for `Cc1cc(N)c2cc(NC(=O)Nc3ccc4nc(C)cc(N)c4c3)ccc2n1`, the activity, negative = inhibition was -7.21% [at 11.4 µM].

On to `COc1cccc(Cn2c(=O)c(CCc3ccccc3)nc3cnc(OC)nc32)c1`, for which the concentration at half-maximal activity (AC50) was 2.51 µM (active).

For the compound `CCc1c(C(=O)NCc2ccc3c(c2)OCO3)[nH]c(C)c1C(C)=O`, the AC50 was 0.891 µM (active).

As for `CCOC(=O)C1=C(CSc2nc3ccccc3s2)NC(=O)NC1c1cc(C)ccc1C` (stereo not drawn), the AC50 is 4.47 µM (active).

Consider `COc1ccc2[nH]cc(CCNc3ncncc3-c3ccccc3CN(C)C)c2c1`, for which the AC50 was 0.631 µM (active).

For `Cc1ccc(/C=C/C2=Cc3c(sc(NC(=O)CSc4n[nH]c(N)n4)c3C#N)C(C)(C)C2)o1`, the AC50 is 14.1 µM (active).

For `O=c1c2ccccc2nnn1CSc1ccc2c(c1)OCCO2`, the “activity, negative = inhibition” value is -16.6%.

Turning to `CCCn1nc2cc(C(=O)NCCCCc3ccccc3)ccc2c1OCC`, the half-maximal activity concentration (AC50) was 15.8 µM (active).

In the case of `COc1ccc(-c2nc3cnc(N4CCN(C)CC4)nc3n(Cc3cccs3)c2=O)cc1`, the “activity, negative = inhibition” value was 23.4%.

As to `Cn1c(=O)c2c(ncn2CC(COCc2ccccc2Cl)OCc2ccccc2Cl)n(C)c1=O` (stereo not drawn), the AC50 was 7.94 µM (active).

Regarding `CC(Oc1ccc(O)cc1)(P(=O)(O)O)P(=O)(O)O`, the “activity, negative = inhibition” value was -9.31%.

As to `Cc1nc(SCC(=O)Nc2c(C)n(C)n(-c3ccccc3)c2=O)nc(C)c1C`, the activity, negative = inhibition was -4.78% [at 11.4 µM].

On to `COC(=O)COc1cccc(NC(=O)c2ccc(C)cc2)c1`, for which the half-maximal activity concentration (AC50) is 17.8 µM (active).

`CCOc1ccc(C2C(C(=O)O)c3ccccc3C(=O)N2CCN2CCOCC2)cc1` (stereo not drawn): the “activity, negative = inhibition” value was -12.3%.

`COc1cccc(Cn2c(=O)c(CCc3ccccc3)nc3cncnc32)c1`: the AC50 is 2.51 µM (active).

`NCCCCCc1nnc(SCc2ccc(Cl)cc2Cl)o1`: the half-maximal activity concentration (AC50) was 12.6 µM (active).

`Cn1c2c(c(=O)n(C)c1=O)CN(CCN1CCNCC1)CN2`: the “activity, negative = inhibition” value was 1.78%.

Take `O=C(Nc1ccc(Oc2ccccc2)cc1)C1CCN(c2c3c(nc4ncnn24)CCC3)CC1`: the “activity, negative = inhibition” value is -19%.

As for `O=C(O)c1ccc(CNCc2ccccc2)cc1`, the activity, negative = inhibition was -2.73% [at 11.4 µM].
